{"source": "PubChem BioAssay (NCATS)", "note": "Values joined by “and” are separate entries in the source; they are usually repeats but may differ in a detail not shown here. Identical values can stand only once. Results filed as inconclusive are left out. Values without a mark were called inactive. Calls follow the shape of the dose curve; as a rule, active = well fitted activation curve with a large enough effect in the signal ratio; inconclusive = small, poorly fitted or top-dose-only effect, or a change in a side signal; inactive = flat fitted curve, though single readings scatter; the % refers to the signal ratio."}
{"test": "qHTS assay for small molecule activators of the nuclear factor-kappa B (NF-kB) signaling pathway (AID 651749); also: series mostly up to about 77 µM; % of control where 0% means no effect", "conditions": "NF-kB-bla ME-180 cells, beta-lactamase FRET ratio, 16 h; hits give high values", "excerpt": "National Center for Advancing Translational Sciences [NCATS] NIH Chemical Genomics Center [NCGC] U.S. Environmental Protection Agency [EPA] National Institutes of Environmental Health Sciences [NIEHS] National Toxicology Program [NTP] Assay Overview: Transcription factors and their stimulated target gene expression play pivotal roles across many cellular processes including responses to environmental stimuli. Proper regulation of associated pathways is critical to maintain cell health and function. Constitutive activation of transcription factor pathways has been implicated in tumors as it may block cellular functions such as apoptosis and lead to invasion and metastasis. One important transcription factor that stimulates gene expression in response to cytokines, UV radiation, and other stimuli is nuclear factor-kappa B (NF-kB). To measure activation of the NF-kB pathway, the NF-kB-bla ME-180 cell line stably expressed beta-lactamase reporter gene under the regulation of a NF-kB response element was obtained from Invitrogen. This assay allows measurement of the NF-kB pathway activity induced by compounds in a ME-180 cell line. This system quantitates NF-kB activity using a FRET-based assay system where beta-lactamase expression disrupts FRET, allowing for fluorescent measurement of activity.\nAssay Protocol Summary: For toxicology screening, 2,000 cells in 5 uL/well were dispensed into black, clear-bottom 1536-well plates using a Multidrop Combi (Thermo Scientific) dispenser. Following transfer of 23 nL compound or DMSO vehicle by a pin tool, the plates were incubated 16 hr at 37C and 5% CO2."}
{"smiles": "COc1cccc2c1C(=O)c1c(O)c3c(c(O)c1C2=O)C[C@@](O)(C(=O)CO)C[C@@H]3O[C@H]1C[C@H](N)[C@H](O)[C@H](C)O1", "activation": "-4.76%"}
{"smiles": "CC(=O)O[C@]1(C(C)=O)CC[C@H]2[C@@H]3C[C@H](C)C4=CC(=O)CC[C@]4(C)[C@H]3CC[C@@]21C", "activation": "-2.22% and -5.39%"}
{"smiles": "CN(C)C(=S)SC(=S)N(C)C", "activation": "-1.81%"}
{"smiles": "O=c1ccc2ccccc2o1", "activation": "-0.596% and -0.85% and -2.41%"}
{"smiles": "Cc1cc(=O)n(-c2ccccc2)n1C", "activation": "-1.22%"}
{"smiles": "COC1=CC(=O)C[C@@H](C)[C@]12Oc1c(Cl)c(OC)cc(OC)c1C2=O", "activation": "-1.44%"}
{"smiles": "Oc1ccc(O)cc1", "activation": "-1.26%"}
{"smiles": "O=C1OC(c2ccc(O)cc2)(c2ccc(O)cc2)c2ccccc21", "activation": "-1.2% and -2.62%"}
{"smiles": "CC(O)C(=O)O", "note": "(stereo unspecified)", "activation": "-0.579%"}
{"smiles": "O=C(O)CCCCC(=O)O", "activation": "1%"}
{"smiles": "Nc1ccc(C(=O)O)cc1", "activation": "0.93%"}
